Measurements published in PubChem BioAssay AID602122 (National Center for Advancing Translational Sciences (NCATS), 2011).
Active and inactive are the calls of the source.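 Rule for the calls: active = translocation seen by eye under the microscope after immunostaining of patient fibroblasts; inconclusive = translocation result judged unclear; inactive = no translocation seen.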

Each compound was assayed against Lysosomal alpha-glucosidase (Homo sapiens) (UniProt P10253) (assay: qHTS for Activators of Human alpha-Glucosidase as a Potential Chaperone Treatment of Pompe Disease: Fibroblast Translocation). Conditions: Pompe patient fibroblasts, GAA immunostaining lysosomal translocation, 6 d.
From the text: Alpha-glucosidase is responsible for hydrolysis of terminal, non-reducing 1,4-linked alpha-D-glucose residues with release of alpha-D-glucose. It is a lysosomal hydrolase that is required for the degradation of a small percentage (1-3%) of cellular glycogen in human. Deficiency of this enzyme results in glycogen-storage disease type II (GSDII), also referred to as Pompe disease, an autosomal recessive disorder. Structurally normal glycogen is accumulated in lysosomes and cytoplasm in affected patients, primarily in muscle tissues. Excessive glycogen storage within lysosomes may interrupt normal functioning of other organelles and leads to cellular injury. In turn, this leads to enlargement and dysfunction of the entire organ involved (eg, cardiomyopathy and muscle weakness). It has reported that the improper folding and trafficking of alpha-glucosidase resulting from the genetic mutations may account for a significant number of Pompe patients. […] We optimized this alpha-glucosidase assay in 1536-well plate format for identifying the novel small molecule inhibitors with the structures other than the sugar analogs in order to develop the new pharmacological chaperones. Validated hits were tested in this fibroblast translocation assay that measures fluorescence through immunostaining Pompe patient derived fibroblasts. NIH Chemical Genomics Center [NCGC] […]

**Q.** For `CCCN1CNc2c(c(=O)[nH]c(=S)n2Cc2ccc(OC)c(OC)c2)C1`, which outcome is on record?
**A.** active; yes
